# Sampled rows, rich in hits. Any-hit rate of the full collection: about 5.7%.
# DAX1 inh-1: blocks DAX1 repression of SF-1 activated StAR promoter | HEK293T StAR-luciferase reporter, SF-1/DAX-1 repression relief | inhibition, % at 6.8 µM | 1.1% of 370,000 active;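 active = inhibition above the mean over all tested compounds plus 3 SD, cut at about 3.6% in these data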;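 note: higher inhibition means more luminescence from relief of DAX-1 repression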
# AHR activator: activates the human aryl hydrocarbon receptor; AHR-responsive luciferase reporter cells, luminescence; P35869; 2.5% of 320,000 active; activation, % at 5 µM; AID 2796; in the data active = activation above about 47%
# hgDAF-12 ag: activates the H. glycines DAF-12 receptor ligand-binding domain. HEK293 GAL4-hgDAF12 UAS-luciferase reporter, agonist luminescence; normalized to butyrate control. AID 687014. 1.8% of 370,000 active. activation, % at 6.8 µM;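 active = activation above a cutoff set at the mean of all screened compounds plus 3 SD, cut at about 10% in these data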
# ssDAF12 agonist: activators of S. stercoralis DAF-12 nuclear receptor | HEK293 ssDAF-12/GRIP1 lit1-tk-luc reporter, luminescence; % of 3 µM dafachronic acid response | 1% of 370,000 active | activation, % at 6.8 µM;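 active = activation above the mean over all tested compounds plus 3 SD, cut at about 0.9% in these data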
# DAX1 inh-2: inhibits human nuclear receptor DAX1; P51843; HEK293 Gal4-DAX1 luciferase reporter, luminescence; inhibition, % at 6.75 µM; 0.99% of 340,000 active; AID 504766;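 active = inhibition above the mean over all tested compounds plus 3 SD, cut at about 4.2% in these data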;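 note: inhibition shows as a rise in luminescence from relieved DAX1 repression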
# Target sequence (P51843 207-470 limits assumed): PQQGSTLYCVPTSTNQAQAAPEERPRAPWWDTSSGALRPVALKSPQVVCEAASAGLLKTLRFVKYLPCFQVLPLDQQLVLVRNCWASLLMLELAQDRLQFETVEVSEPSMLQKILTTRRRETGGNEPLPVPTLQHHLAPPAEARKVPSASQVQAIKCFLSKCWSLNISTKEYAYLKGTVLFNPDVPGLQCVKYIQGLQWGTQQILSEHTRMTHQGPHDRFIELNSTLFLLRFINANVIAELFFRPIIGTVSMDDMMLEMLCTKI
# hcDAF-12 act: activators of H. contortus DAF-12 nuclear receptor. activation, % at 6.8 µM. HEK293 hcDAF-12 lit1-tk-luc reporter, luminescence; 0% DMSO, 100% Δ7-dafachronic acid. 1.4% of 370,000 active;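 active = activation above the mean of all tested compounds plus 3 SD, cut at about 5.5% in these data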
# Hits are given with their value; 0 = inactive; - = not tested or not shown.
SMILES,DAX1 inh-1,AHR activator,hgDAF-12 ag,ssDAF12 agonist,DAX1 inh-2,hcDAF-12 act
CC(=O)Nc1ccc(OCC(O)Cn2cccn2)cc1 (centres undefined),0,-,0,0,0,0
O=C(CN1C(=O)c2ccccc2S1(=O)=O)NCc1ccccc1,0,0,0,0,0,0
Cc1ccsc1/C=N/Nc1ncc(Cl)cc1Cl,0,0,11.2,0,0,0
Cn1ncc([N+](=O)[O-])c1C(=O)Nc1ccn(Cc2ccccc2F)n1,0,0,0,0,0,0
COc1c(C=NNC(N)=O)c(OC)c(OC)c2c1CCO2,0,-,0,0,0,0
COc1ccc(Cc2nc(-c3ccccc3)no2)cc1,0,0,13,0,0,0
Cc1ccccc1NC(=O)c1ccc2ccccc2c1,0,0,0,0,5.0,0
Cc1sc(N/N=C/C=C/c2ccccc2)nc1-c1ccccc1,0,73,0,0,0,6.0
Cc1ccc(C)c(OCc2ccc(C(=O)N3N=C(C(F)F)CC3(O)C(F)F)o2)c1 (centres undefined),0,0,0,0,0,0
COc1cccc(Cn2nnc(C(=O)Nc3ccc(C)cc3)c2N)c1,0,0,0,0,0,0
COC(=O)c1c(-c2cccnc2)csc1NC(=O)c1cc(C)on1,4.5,68.4,0,0,0,6.5
COCCN1C[C@@H](CO)O[C@@H](n2cnc3c(NC4CC4)ncnc32)C1,0,-,0,0,-,0
COc1ccc(C)cc1S(=O)(=O)N(C)CC(=O)NC1CCCCC1,0,0,0,0,0,0
COc1ccc(-n2c(COc3ccc(Cl)cc3)nnc2SCc2nc3ccccc3[nH]2)cc1,0,-,0,0,-,0
CC(C)N(Cc1ccccc1)C(=O)CN1C(=O)NC2(CCOc3ccccc32)C1=O (centres undefined),0,0,0,0,0,0
Cc1cc(C)n(C(CC(=O)N2CCc3ccccc3C2)C(=O)O)n1 (centres undefined),0,0,0,0,0,0
O=C(COc1ccccc1Cl)NCc1nc(-c2ccccc2)no1,0,48,0,0,0,0
COC(=O)N(C)C[C@H]1OCc2cnnn2CCCC(=O)N([C@H](C)CO)C[C@@H]1C,0,-,0,0,-,0
C/C(=C\C(=O)c1ccc(Br)cc1)NCc1ccc(C)cc1,0,0,0,0,0,0
COc1ccc(NS(=O)(=O)c2cc(N=Nc3c(O)[nH]c(=O)[nH]c3=O)ccc2Cl)cc1,0,0,0,0,0,0
COC(=O)c1ccc(COc2ccccc2/C=C(\C#N)C(=O)Nc2ccc(C)cc2)cc1,3.9,0,10.7,0,0,0
CCC1CCCCN1S(=O)(=O)c1ccccc1 (centres undefined),0,0,0,0,0,0
CC(C)CCn1c(O)c(N=Nc2ccccn2)c2ccccc21,0,0,0,0,0,0
O=S(=O)(Nc1cccc(-c2nc3cccnc3s2)c1)c1ccc2c(c1)OCCO2,0,0,0,0,0,0
c1ccc(Cn2cnc3ccccc32)cc1,0,0,12.9,0,0,0
SMILES,DAX1 inh-1,AHR activator,hgDAF-12 ag,ssDAF12 agonist,DAX1 inh-2,hcDAF-12 act
COc1ccc(CNC(=O)c2ccc3ccccc3n2)cc1,0,0,0,0,0,0
Cc1ccc(C(=O)Nc2cc(C(F)(F)F)ccc2N2CCCCC2)cc1[N+](=O)[O-],0,0,0,0,0,0
COc1ccc2cc(-c3cccnc3)ncc2c1,0,0,11.4,0,0,0
O=C(COc1ccc2ccccc2c1Br)NC(=S)Nc1cccc(CO)c1,0,0,10.9,0,0,0
COc1ccc(-c2nn(-c3ccccc3)cc2/C=N/NC(=S)NC(C)C)cc1OC,0,55.3,0,0,0,0
CCCn1c(SCC(=O)NC2CCCCC2)nnc1-c1ccncc1,0,0,0,0,0,0
O=C(c1cccc(S(=O)(=O)N2CCN(c3ccccc3)CC2)c1)N1CCCCCCC1,0,0,0,0,0,0
Cn1nc(-c2ccccc2)nc1-c1ccccc1,0,48.3,0,0,0,6.3
CCCNc1c(N)n(-c2ccccc2)c(=O)[nH]c1=O,0,0,0,0,6.1,0
COc1ccc(N2CCN(C(=O)c3ccc(-c4nc5ccccc5s4)o3)CC2)cc1,0,69,0,0,0,0
COc1ccccc1NC(=O)c1sc2ncn(CC(=O)N3CCC(C)CC3)c(=O)c2c1C,0,0,0,0,0,0
CS(=O)(=O)Nc1nnc(C2CCCC2)s1,0,0,0,0,0,0
CCOc1ccc2nc(NCCNC(=O)C3CC3)c(C)cc2c1,0,0,0,0,0,0
O=[N+]([O-])c1ccccc1C1Nc2cccc3cccc(c23)N1,0,75,0,0,0,0
COc1ccc(/C=N/NC(=O)c2cccc([N+](=O)[O-])c2)c2ccccc12,0,0,0,0,0,0
Cc1cc(NS(=O)(=O)c2ccc(NC(=O)/C=C/c3ccc(C)o3)cc2)nc(C)n1,0,0,0,0,4.6,0
Cc1c(Br)c(C(F)(F)F)nn1CC(=O)NCC1CCCO1 (centres undefined),0,0,0,0,0,0
CN(C)CCCN1C(=O)c2oc3ccc(F)cc3c(=O)c2C1c1cccnc1 (centres undefined),0,0,11,0,0,0
Cc1cc(C)c2c(c1)c1nnc(SCCN3CCCCC3)nc1n2C,0,-,0,1.6,0,6.1
CSc1cnn(CCC#N)c(=O)n1,0,-,0,1.2,-,6.0
COc1cccc(OCc2ccc(Cn3nc(NC(=O)NCCc4ccc(OC)c(OC)c4)c4ccccc43)cc2)c1,0,-,0,2.2,-,5.8
CC(C)Nc1ncnc2c1cnn2Cc1ccccc1Cl,0,0,0,0,0,0
O=[N+]([O-])c1cccnc1NCCc1c[nH]c2ccccc12,0,0,12,1.0,0,0
CC[C@H]1CCCCc2ccccc2[C@@H](C(=O)C[C@@H](O)CC(C)=O)OC1=O,4.0,0,0,0,0,0
CCOC(=O)CNC(=O)CSc1nc(-c2ccc(C)cc2)ns1,0,0,0,0,0,0
SMILES,DAX1 inh-1,AHR activator,hgDAF-12 ag,ssDAF12 agonist,DAX1 inh-2,hcDAF-12 act
O=C(Nc1ccc(N2CCCC2=O)cc1)c1cccc(F)c1,0,0,10.8,0,0,0
CCOC(=O)N1CCN(C(=O)CSc2nnc(Cn3c(=O)sc4ccccc43)n2C)CC1,0,0,0,0,0,0
CCC(C)n1cnc2c(c1=O)c1nc3ccccc3nc1n2-c1ccc2c(c1)OCCO2 (centres undefined),0,0,0,0,0,0
CC(=O)n1cc(/C=N/NC(=O)c2ccccc2O)c2ccccc21,0,0,0,0,5.0,0
CCOc1ccc2ncc(S(=O)(=O)c3ccccc3)c(N3CCN(c4ccc(OC)cc4)CC3)c2c1,0,0,0,0,0,0
Cc1[nH]c2ccccc2c1/C=N/Nc1ccccn1,0,-,0,0,-,0
C#CCNC(=O)C1=C[C@@H](C2CCCCC2)[C@H](CCCO)[C@@H](OCC)O1,0,0,0,0,5.3,0
